# Reference: PubChem BioAssay (NCI)
# The panel holds about 79,000 compounds, 15% with a hit somewhere; the sample as a whole holds those more often. Values without a mark were called inactive. Activity calls are given as the source filed them. No stated cut-off is given here; in the data, active means growth inhibition above about 70%; inactive means the rest.
# Test: NCI Yeast Anticancer Drug Screen. Data for the bub3 strain (AID 167)
# Conditions: S. cerevisiae bub3 mutant strain, at 50.0 µM (retest, dose inferred, filed as 5.0), hits give high values
# Outline: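 In this screen, a yeast mutant lacking normal mitotic checkpoint function is challenged with compound. Relative growth versus vehicle gives the inhibition value.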
row,SMILES,growth inhibition
1,O=CC=C(c1ccccc1)c1ccccc1,98% (active)
2,FC(F)(F)c1nc2nc(Cl)c(Cl)nc2n1CCCN1CCOCC1,56%
3,BrCC[P+](c1ccccc1)(c1ccccc1)c1ccccc1,98% (active)
4,N#CSc1ccc(S(N)(=O)=O)cc1,86% (active)
5,O=[N+]([O-])c1ccc2nc3ccccc3cc2c1,91% (active)
6,O=C(NC(Nc1ccc(F)c(Cl)c1)(C(F)(F)F)C(F)(F)F)C(C(F)(F)F)C(F)(F)F,95% (active)
7,O=C(/C=C\c1ccc(Cl)cc1Cl)c1cccs1,85% (active)
8,O=C(NCCCCNCCCNC(=O)c1cc(-c2ccccc2)nc2ccccc12)c1cc(-c2ccccc2)nc2ccccc12,65%
9,NC(=NCc1ccccc1)N/N=C\c1ccnc2ccccc12,60%
10,CCCCN(CCCC)CCSc1ccc(Cl)cc1,43%
11,COc1cc(C2C3=C(COC3=O)Oc3cc4c(cc32)OCO4)ccc1O (centres undefined),-4%
12,C#CCCCc1ccccc1,79% (active)
13,CCc1ccc(NS(=O)(=O)c2ccccc2)c([N+](=O)[O-])c1,36%
14,COc1ccc(C2c3cc4c(cc3OC(C)(O)C2C)OCO4)c(OC)c1 (centres undefined),67%
15,COC(=O)c1ccc(CCC2=CC(=O)C(Br)=CC2=O)cc1,6%
16,NNC(=O)CCc1ccc2ccc3ccccc3c2c1,54%
17,Cn1c2ccccc2c(=O)c2cc(NC(=O)CCCCC(=O)Nc3ccc4c(c3)c(=O)c3ccccc3n4C)ccc21,10%
18,CC(CC(C)(C)[N+](C)(C)C)[N+](C)(C)C (centres undefined),99% (active)
19,CC1CCN(CCC(=O)c2ccc(Cl)cc2)CC1,50%
20,CCCCCCCCCCCCCCC(C(=O)[O-])[n+]1ccccc1 (centres undefined),91% (active)

row,SMILES,growth inhibition
1,CNC1C(OC2C(OC3C(O)C(O)C(N=C(N)N)C(O)C3N=C(N)N)OC(C)C2(O)CO)OC(CO)C(O)C1O (centres undefined),2%
2,O=C(O)c1ccccc1-c1ccccc1C(=O)Nc1ccc2c(c1)Cc1ccccc1-2,22%
3,O=[N+]([O-])c1cccc2nc3ccccc3c(NCCCN3CCOCC3)c12,97% (active)
4,C=CC(C)(O)CCC1C(=C)C(O)CC2C(C)(C)CCCC12C (centres undefined),80% (active)
5,CN1c2ccc(Cl)cc2C(=O)NC1c1ccc([N+](=O)[O-])s1 (centres undefined),97% (active)
6,[O-][n+]1c2ccc(O)cc2nc2ccc(Br)cc21,74% (active)
7,O=C1c2ccccc2-c2nc3ccccc3nc21,39%
8,CCCCN1C(=O)N(c2ccc(OCC)cc2)C2N(CCCC)C1C(C)(C)C2(C)C (centres undefined),24%
9,CO[C@H]1C[C@](C)(O)Cc2cc3c(c(O)c21)C(=O)c1c(O)cc2c(c1C3=O)O[C@@H]1O[C@@]2(C)[C@H](O)[C@@H](N(C)C)[C@@H]1O,15%
10,COc1cc2c(cc1[N+](=O)[O-])C(=O)C(Br)(Br)CCC2,99% (active)
11,O=C1OC(CCl)CN1/N=C/c1ccc([N+](=O)[O-])o1 (centres undefined),70% (active)
12,CN(C)CCOc1ccc2c(c1)C/C(=C/c1ncc([N+](=O)[O-])n1C)C2=O,6%
13,CCCCCCCCCCCCCCCCCCN(C)CC(COP(=O)([O-])OCC[N+](C)(C)C)OC (centres undefined),99% (active)
14,CC(C)c1ccccc1NC(=O)/C(Cl)=C(\Cl)C(=O)O,77% (active)
15,O=[N+]([O-])C(=C(Sc1ccccc1)Sc1ccccc1)C(Cl)=C(Cl)Cl,59%
16,C(=C\c1ccccc1)/COc1ccccc1C(N1CCOCC1)n1nc2ccccc2n1 (centres undefined),98% (active)
17,O=C1C(Nc2ccccc2)=C(Oc2ccccc2)C(=O)c2ccccc21,59%
18,CCN(CC)CCN1C(=O)c2cccc3cc(OC)cc(c23)C1=O,15%
19,CN(C)Cc1cc(N=Nc2ccc(Cl)cc2)cc(CN(C)C)c1O,73% (active)
